Results filed as inconclusive are left out. A number with no mark means an inactive call. Activity calls are given as the source filed them. The call rests on the fitted dose curve; in most records, active means well fitted inhibition curve with a large enough effect; inconclusive means small, poorly fitted or top-dose-only effect; inactive means flat fitted curve, though single readings scatter.
On the % scale 0 is the no-effect control and ±100 the full control effect; potency means the concentration at half of the fitted maximal effect.

For this test, the system named is HaCat. As to the kind of experiment: Cytotoxic Profiling of Annotated Libraries Using Quantitative High-Throughput Screening (AID 1296008). Further: nearly all actives have a fitted effect of over 60% in size. The conditions noted are these: Five cell lines viability, CellTiter-Glo ATP luminescence, 48-72 h; max response: stronger effect = lower value. The method in brief:
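Cytotoxicity was measured as CellTiter-Glo ATP luminescence, read after 10 min at room temperature. Compound treatment of the cells lasted 48 or 72 hr at 37 degrees Celsius in a qHTS format.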
On to `COC(=O)Nc1cc(Nc2cc(NC3CC3)c3ncc(C#N)n3n2)c(Cl)c(N2CCN(C)CC2)c1`, for which the Potency is 0.741 µM (active). On the same count and under the same terms, the value for `CC1(C(=O)Nc2ccc(F)nc2)CCCN1c1nc(Nc2cc(C3CC3)[nH]n2)c2cccn2n1` (stereo not given) was 2.06 µM (active). As for `C=C[C@@]12COC(=O)C(=C)[C@@H]1[C@@H](O)[C@H](C(=C)C(=O)OC)[C@@H](O)C2`, the max response was -29%. As to `Cc1csc2c(N[C@@H](C)CN3CCN(S(=O)(=O)c4ccc(Cl)c(Cl)c4)CC3)ncnc12`, the Potency is 2.91 µM (active). Still for that read-out and setting: then `CN1CCC(NC(=O)c2cc(-c3c(O)cc(O)cc3Oc3ccc([N+](=O)[O-])cc3)on2)CC1`, with 1.46 µM (active).

As for `CC1CC(=O)C2=C(C1)C1OC1C1(O)C2C(=O)c2cccc(O)c2C1O` (stereo not given), the max response is -53.4%. Take `N#Cc1ccnc(Nc2cc(C3CCN(C4COC4)CC3)cc(N3CCC(F)(F)C3)n2)c1`: the Potency is 23.4 µM (active). As for `CC(C)c1ccccc1OC(=O)NCCc1ccc2ccccc2c1`, the max response was 3.54%. For the compound `COc1ccc(-c2cc3onc(-c4ccncc4)c3c(=O)n2C)cc1`, the max response is -2.33%. With `CC[C@@H](C)Nc1cc(C(=O)NC2CC3CCC(C2)N3c2ccc(C(=O)C3CC3)cn2)c(C)cc1C(N)=O` (stereo not given in full), the Potency was 0.184 µM (active).

Values taken from PubChem BioAssay (NCATS).
